Screening data: PubChem, several laboratories
rCAG RNA binder = r(CAG) repeat RNA binding; TO-PRO-1 dye displacement fluorescence; inhibition, % at 3 µM; hit rate 1.3% among 370,000;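 active means inhibition above the plate cutoff, the mean of all test compounds on that plate plus 3 SD, cut at about 35% in these data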;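 further: higher means more dye released from RNA so lower well fluorescence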
NR3A LBD binder = modulators (binders) of human NR3A ligand-binding domain | Tm shift relative to glycine control, % at 25 µM | hit rate 2.5% among 340,000 | NR3A LBD differential scanning fluorimetry, Tm shift; 0% = protein alone, 100% = glycine-bound protein;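 active means melting temperature shift of at least 10% of the positive control shift, at one fixed dose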
FAS TE block = blocks the thioesterase domain of human fatty acid synthase | P49327 | recombinant FAS-TE, OMFH fluorogenic substrate, fluorescence endpoint | inhibition, % at 15 µM | hit rate 0.67% among 360,000 | AID 602261;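 active means compounds whose normalised, plate-corrected inhibition of enzyme fluorescence in the single-dose primary screen is 50% or more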
MPTP inh = inhibitors of mitochondrial permeability transition pore; isolated mouse mitochondria, Ca2+ swelling absorbance, 30 min; inhibition, % at 10 µM; hit rate 1.4% among 360,000; AID 602449;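 active means inhibition of 50% or more, scaled per plate between neutral and stimulator controls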
Myeloid diff MLP = myeloid differentiation induction | ER-HoxA9 myeloid progenitors, lysozyme-GFP differentiation, flow cytometry | calls only at 10 µM | hit rate 1% among 360,000 | AID 624256;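 active means normalized GFP-positive differentiation at or above the plate's own cutoff, the solvent-only control mean plus 3 SD; inconclusive means no clear call, values can overlap the other calls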;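 further: cells exposed to compound for four days before flow analysis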
MPTP counter = mitochondrial membrane potential, counter-screen; hit rate 78% among 5,000; isolated mitochondria, Rhodamine 123 fluorescence; inhibition, % at 10 µM; shares compounds with MPTP inh; in the data active means inhibition above about 22%
MPTP abs DR = dose response confirmation of mitochondrial permeability transition pore inhibitors | AID 651561 | shares compounds with MPTP inh | isolated mitochondria swelling, absorbance | IC50, µM | hit rate 58% among 780; in the data active means IC50 below about 20 µM
MPTP counter DR = active in counter-screen for permeability transition pore inhibitors; shares compounds with MPTP inh; isolated mitochondria counterscreen, fluorescence read-out; IC50, µM; hit rate 49% among 780; AID 651564; in the data active means IC50 below about 80 µM
Each line names hits and unclear results; the compound was inactive in the other large screens (follow-up assays come after a bar, where shown). A selection: hits, their analogues and other compounds. The true share with any hit is near 5.7%.

CCOC(=O)c1cn[nH]c1NC(=S)Nc1ccc(Cl)cc1	MPTP inh 66 | MPTP counter 65
Cc1cc(F)ccc1-c1cc(C(=O)NCc2cc(C(F)(F)F)cc(C(F)(F)F)c2)[nH]n1	MPTP inh 84.4 (no result: NR3A LBD binder) | MPTP counter 104.0
CC1=C([N+](=O)[O-])C(c2cccc(Br)c2)C2=C(N1)c1ccccc1C2=O (centres undefined)	MPTP inh 85.0 | MPTP counter 58.5
O=C(Nc1nc(-c2cccs2)c(C(=O)C(F)(F)F)s1)c1ccccc1	MPTP inh 87.8 | MPTP counter 98.2
COc1ccc2nc(NC(=O)CSc3nc(C)cc(=O)[nH]3)sc2c1	none
O=C1C2CC=CCC2C(=O)N1c1ccc(NCCc2ccc(O)cc2)c([N+](=O)[O-])c1 (centres undefined)	MPTP inh 91.4 | MPTP counter 76.3
C=CCN1C(=O)[C@H](CC(=O)NCCc2ccccc2OC)[C@@]2(C(=O)OCC)CCCC=C12	none (no result: NR3A LBD binder, FAS TE block, MPTP inh, Myeloid diff MLP)
CC(NC(=S)Nc1ccc(OC(F)F)c(Cl)c1)C(C)(C)C (centres undefined)	MPTP inh 93 | MPTP counter 95
Cc1ccccc1OCCSCc1nc2ccccc2[nH]1	MPTP inh 78.9 | MPTP counter 67.2
Cc1cc(F)ccc1-c1cc(C(=O)NCc2cccc(C(F)(F)F)c2)[nH]n1	none (no result: NR3A LBD binder)
Nc1ncnc2c1ncn2[C@@H]1O[C@H](CNC(=O)[C@@H](N)Cc2ccccc2)[C@@H](O)[C@H]1O	none
O=C1c2cccc3cccc(c23)C(=O)N1CC1CCN(CC(O)COc2ccc3ccccc3c2)CC1 (centres undefined)	MPTP inh 89 | MPTP counter 99
C[C@H](O)[C@@H]1CN2CCc3c([nH]c4ccccc34)[C@@H]2C[C@@H]1N(C)C(=O)Nc1ccc(Br)cc1	MPTP inh 82.7 (no result: NR3A LBD binder) | MPTP counter 103.8
Cc1ccccc1CN(CC(=O)Nc1cccc([N+](=O)[O-])c1)S(=O)(=O)c1ccc(Cl)cc1	MPTP inh 89.3 | MPTP counter 79.8
Cc1cccc(C(=O)Nc2c(-c3ccccc3)nc3ncccn23)c1	none (no result: NR3A LBD binder, FAS TE block, MPTP inh, Myeloid diff MLP)
Cc1cccc(NC(=O)CSc2nnc3ccc(-c4ccccn4)nn23)c1	none
C=C(C)Cn1c(SCC(=O)N/N=C/c2c(O)ccc3ccccc23)nc2ccccc2c1=O	MPTP inh 66.4 | MPTP counter 56.1
CC(CNC(=O)c1cc(COc2ccc3ncccc3c2)on1)c1ccccc1 (centres undefined)	MPTP inh 98.6 | MPTP counter 101.5
CC(=O)c1c(C)[nH]c(C(=O)Nc2nc(-c3ccc(Cl)cc3)cs2)c1C	MPTP inh 94 | MPTP counter 58
Cc1ccc(NC(=O)c2cc(C(=O)c3cc(Cl)ccc3O)cn(-c3ccc(C)cc3)c2=O)cc1	NR3A LBD binder 12, MPTP inh 92 | MPTP counter 85
COc1ccc(NS(=O)(=O)c2ccc(N3CCOCC3)c(N)c2)cc1	MPTP inh 86.1 | MPTP counter 96.0
Cc1ccc([C@H]2C(C(=O)O)=CC[C@@H](c3cccc(C)c3)N2S(=O)(=O)c2ccc(C)cc2)cc1	none
O=S(=O)(c1ccc(NC(=S)NN=Cc2ccccc2O)cc1)N1CCCCC1	MPTP inh 98.9 (no result: Myeloid diff MLP) | MPTP counter 81.3
Clc1ccc(OCc2nnc(SCc3nc4ccccc4[nH]3)n2Cc2ccco2)cc1	MPTP inh 62 | MPTP counter 35
O=C(NC(NC(=S)Nc1ccc(Cl)cc1Cl)C(Cl)(Cl)Cl)c1cccc([N+](=O)[O-])c1 (centres undefined)	NR3A LBD binder 21, MPTP inh 94 | MPTP counter 80
CN1CCN(c2ccc(S(=O)(=O)N3CCCCC3)cc2NC(=O)c2ccc3ccccc3c2)CC1	MPTP inh 67 | MPTP counter inactive | MPTP abs DR 14 | MPTP counter DR inactive
CC1CCCCC1N1CN=C(Nc2nc3ccccc3s2)NC1 (centres undefined)	MPTP inh 66, Myeloid diff MLP active | MPTP counter inactive | MPTP abs DR inactive | MPTP counter DR inactive
S=C(NCCc1ccccc1)Nc1cccc2cnccc12	MPTP inh 85.8 | MPTP counter 85.1
Cc1occc1-c1nnc(SCC(=O)NCc2ccco2)n1CC(C)C	MPTP inh 63 | MPTP counter inactive | MPTP abs DR inactive | MPTP counter DR inactive
CCOC(=O)N1CCN(S(=O)(=O)c2ccc(C(=O)N(CCCN(C)C)c3nc4c(C)c(C)ccc4s3)cc2)CC1	MPTP inh 75 | MPTP counter inactive | MPTP abs DR 5.5 | MPTP counter DR inactive
CC(C)CC(C(=O)NCC1CCCO1)N(C(=O)Cn1nnc(-c2ccc(F)cc2)n1)c1cccc(C(F)(F)F)c1 (centres undefined)	none
Cc1ccc(NC(=S)NC(NC(=O)c2ccccc2)C(Cl)(Cl)Cl)c(C)c1 (centres undefined)	NR3A LBD binder 15, MPTP inh 73 | MPTP counter 81
N#CC1=C(N)NC(SCc2ccc(Br)cc2)=C(C#N)C12CCCCC2	NR3A LBD binder 11, MPTP inh 92 | MPTP counter 79
O=C(NC(NC(=S)Nc1ccccc1)C(Cl)(Cl)Cl)c1cccc(Cl)c1 (centres undefined)	NR3A LBD binder 24, MPTP inh 96 | MPTP counter 77
Cc1cc(S(=O)(=O)NC[C@H]2O[C@@H](n3cnc4c(N)ncnc43)[C@H](O)[C@@H]2O)c(C)s1	none
Clc1ccc(-c2csc3ncnc(Cl)c23)cc1	none
CC(C)(C)c1ccc(NC(=O)COc2ccc(-n3ccnc3)cc2)cc1	MPTP inh 107, Myeloid diff MLP inconclusive | MPTP counter 94
CCCCCCC[C@@H](C/C=C/CCC(=O)N(C)C/C(=C/Cl)C/C(=C\C(=O)N1CC(OC)=CC1=O)OC)OC	MPTP inh 79 | MPTP counter inactive
O=C(Nc1ccccc1)Nc1ccc(S(=O)(=O)N2CCCCC2)cc1	NR3A LBD binder 21.8, MPTP inh 98.6 | MPTP counter 88.7
O=C(c1cc(COc2ccc(F)cc2Cl)on1)N1CCC(OCc2cccnc2)CC1	MPTP inh 67.7 | MPTP counter 22.6
Cc1c(C)c2ccc(OCC(=O)NC(Cc3ccc(Cl)cc3)C(=O)O)cc2oc1=O (centres undefined)	none
NC(=O)CCC(NS(=O)(=O)c1ccc(Cl)cc1)C(=O)NCc1ccc(Cl)cc1 (centres undefined)	none
O=C(O)c1ccccc1C(=O)Nc1ccc(Br)c(C(F)(F)F)c1	none
O=C1c2cc(Br)ccc2N(Cc2ccc(Br)cc2)S(=O)(=O)C1c1cc(Cl)c(Cl)cc1[N+](=O)[O-] (centres undefined)	FAS TE block 82, MPTP inh 66 (no result: rCAG RNA binder) | MPTP counter inactive
COc1cccc(CNCC(O)COc2ccc(C(=O)c3ccccc3)cc2)c1 (centres undefined)	MPTP inh 83.8 (no result: Myeloid diff MLP) | MPTP counter inactive | MPTP abs DR inactive | MPTP counter DR 50.5
CCc1nc(SCC(=O)c2ccc3c(c2)OCCO3)c2ccccc2n1	none
O[C@@H]1CN(Cc2ccc(-n3cccn3)cc2)CC[C@H]1N1CCN(c2ccccc2F)CC1	MPTP inh 69.0 | MPTP counter 59.0
CCOC(=O)C1=C(C(=O)OCC)C2N(Cc3ccc(C#N)cc3)c3ccccc3[C@@]23C[C@@H](C(=O)OC)N(S(=O)(=O)c2c(C)noc2C)C3=N1 (some centres undefined)	none (no result: NR3A LBD binder, FAS TE block, MPTP inh, Myeloid diff MLP)
COc1ccc(-c2cc(-c3ccc(OC)cc3)[nH]n2)cc1	none
Cc1cc(C)c(NC(=S)NC(NC(=O)c2ccccc2)C(Cl)(Cl)Cl)c(C)c1 (centres undefined)	MPTP inh 76 | MPTP counter 84
